Source: PubChem (The Scripps Research Institute Molecular Screening Center)
The list is not random: actives were taken first. Their share in the collection is about 0.84%.
TR-FRET SRC-2 ct: counter-screen for PPARgamma SRC-2 recruitment agonists: TR-FRET artefact; hits give high values; TR-FRET ratio at 8 µM; 0.4% of 200,000 active; AID 1049
PPARg SRC-1 ag: PPARgamma-driven SRC-1 recruitment agonism | PPARgamma-SRC-1 coactivator recruitment biochemical assay | P37231 | activation, % at 8 µM | 0.41% of 200,000 active; in the data active = activation above about 19%;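 also: 0% = DMSO and 100% = reference agonist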
Target sequence (P37231 whole entry, looked up): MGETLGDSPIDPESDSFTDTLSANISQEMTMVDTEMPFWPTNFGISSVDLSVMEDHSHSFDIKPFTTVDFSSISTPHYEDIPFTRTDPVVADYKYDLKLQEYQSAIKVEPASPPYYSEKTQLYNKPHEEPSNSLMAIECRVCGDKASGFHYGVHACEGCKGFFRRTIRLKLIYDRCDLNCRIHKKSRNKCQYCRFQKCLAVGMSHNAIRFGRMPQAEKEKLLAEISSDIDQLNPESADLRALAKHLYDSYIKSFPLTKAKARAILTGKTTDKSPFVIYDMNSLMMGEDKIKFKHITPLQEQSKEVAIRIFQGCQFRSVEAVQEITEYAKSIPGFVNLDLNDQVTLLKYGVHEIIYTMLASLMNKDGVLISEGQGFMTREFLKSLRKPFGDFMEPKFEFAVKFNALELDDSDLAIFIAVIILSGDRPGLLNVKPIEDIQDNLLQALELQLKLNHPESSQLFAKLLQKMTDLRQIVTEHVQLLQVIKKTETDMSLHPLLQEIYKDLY
SRC1 TRFRET art: TR-FRET artefact, counter-screen to PPARgamma/SRC-1 agonist assay. TR-FRET detection artefact counter-screen, emission ratio; hits give high values. AID 1051. 0.34% of 99,000 active. TR-FRET ratio at 8 µM; in the data active = TR-FRET ratio above about 2300
SRC3 TRFRET art: counter-screen for PPARgamma SRC-3 recruitment agonists: TR-FRET artefact | PPARgamma/SRC-3 format; hits give high values | TR-FRET ratio at 8 µM | 0.39% of 99,000 active | AID 1048
PPARg SRC2 recr: agonists of SRC-2 recruitment by human PPARgamma; PPARgamma LBD-SRC-2 recruitment, biochemical; P37231; 0.34% of 200,000 active; activation, % at 8 µM; in the data active = activation above about 22%;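 also: 0% = vehicle and 100% = reference agonist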
PPARg SRC3 recr: agonists of human PPARgamma SRC-3 coactivator recruitment. 0.26% of 200,000 active. activation, % at 8 µM. biochemical PPARgamma/SRC-3 coactivator recruitment assay. P37231; in the data active = activation above about 23%;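 also: 0% = DMSO and 100% = reference agonist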
PPARg SRC2 conf: human PPARgamma SRC-2 recruitment agonism, confirmation. shares compounds with PPARg SRC3 recr. biochemical SRC-2 recruitment by PPARgamma. activation, % at 8 µM. 52% of 790 active. AID 1297; in the data active = activation above about 22%;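 also: 0% = vehicle alone and 100% = reference agonist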
PPARg SRC1 ag: confirmation of agonists of SRC-1 recruitment by human PPARgamma; PPARgamma–SRC-1 coactivator recruitment biochemical assay; shares compounds with PPARg SRC3 recr; activation, % at 8 µM; AID 1300; 43% of 790 active; in the data active = activation above about 20%;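 also: 0% = vehicle wells and 100% = reference agonist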
PPARg SRC3 conf: confirmation of agonists of SRC-3 recruitment by human PPARgamma. shares compounds with PPARg SRC3 recr. biochemical PPARgamma-SRC-3 coactivator recruitment, agonist mode. activation, % at 8 µM. 29% of 790 active. AID 1301; in the data active = activation above about 24%;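 also: 0% = vehicle wells and 100% = reference agonist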
Active calls of the source: *. Rule as the data show it, unless noted: active = TR-FRET ratio above about 2000; inactive = the rest.

Screening C/C(CC(=O)NC(C)(C)C)=N\NC(N)=S returned TR-FRET SRC-2 ct 1781, PPARg SRC-1 ag 21.0*, SRC1 TRFRET art 2014, SRC3 TRFRET art 1702, PPARg SRC2 recr 8.8, PPARg SRC3 recr 1.1, PPARg SRC2 conf 6.0, PPARg SRC1 ag 2.4 and PPARg SRC3 conf 3.4.
Screening CN(C)c1ccc(-c2nn3c(-c4ccc(Cl)cc4Cl)nnc3s2)cc1 returned TR-FRET SRC-2 ct 1484, PPARg SRC-1 ag 3.1, SRC1 TRFRET art 1837, SRC3 TRFRET art 1563, PPARg SRC2 recr 5.4 and PPARg SRC3 recr -3.1.
Screening O=C(Nc1nnc(CCN2CCCCC2)s1)c1ccccc1Cl returned TR-FRET SRC-2 ct 1440, PPARg SRC-1 ag -2.0, SRC1 TRFRET art 1926, SRC3 TRFRET art 1494, PPARg SRC2 recr 2.9 and PPARg SRC3 recr 5.2.
Screening COc1ccc(-c2nnc(SCC(=O)c3[nH]c(C)c(C(C)=O)c3C)o2)cc1 returned TR-FRET SRC-2 ct 1621, PPARg SRC-1 ag 19.0*, PPARg SRC2 recr 8.7, PPARg SRC3 recr 0.4, PPARg SRC2 conf 3.9, PPARg SRC1 ag 0.9 and PPARg SRC3 conf 3.5.
Screening COC(=O)c1c(NC(=S)Nc2ccccc2Cl)sc(C)c1C returned TR-FRET SRC-2 ct 2012*, PPARg SRC-1 ag 21.9*, PPARg SRC2 recr 31.5*, PPARg SRC3 recr 37.8*, PPARg SRC2 conf 31.0*, PPARg SRC1 ag 23.8* and PPARg SRC3 conf 19.4.
For COc1cccc(OC)c1C(=O)Nc1nnc(-c2cccs2)s1 the results were TR-FRET SRC-2 ct 1921, PPARg SRC-1 ag 30.8*, SRC1 TRFRET art 2546*, SRC3 TRFRET art 2204*, PPARg SRC2 recr 28.4*, PPARg SRC3 recr 16.2, PPARg SRC2 conf 27.2*, PPARg SRC1 ag 21.5* and PPARg SRC3 conf 20.3.
O=C1N=c2ccccc2=C1c1sc(=S)n(NC(=O)c2cccc(O)c2)c1O was read as TR-FRET SRC-2 ct 1790, PPARg SRC-1 ag 21.8*, SRC1 TRFRET art 2026, SRC3 TRFRET art 2060*, PPARg SRC2 recr 11.5, PPARg SRC3 recr 14.3, PPARg SRC2 conf 35.1*, PPARg SRC1 ag 26.6* and PPARg SRC3 conf 22.4.
`NS(=O)(=O)c1ccc(CCNC(=O)c2cc(-c3ccccc3)nc3ccccc23)cc1` gave TR-FRET SRC-2 ct 1481, PPARg SRC-1 ag -0.9, SRC1 TRFRET art 1708, SRC3 TRFRET art 1586, PPARg SRC2 recr -1.2 and PPARg SRC3 recr 0.3.
COCCNc1nc2ccccc2nc1NS(=O)(=O)c1ccc(C)cc1C was read as TR-FRET SRC-2 ct 2002*, PPARg SRC-1 ag 17.9, PPARg SRC2 recr 23.4*, PPARg SRC3 recr 22.7, PPARg SRC2 conf 23.9*, PPARg SRC1 ag 17.0 and PPARg SRC3 conf 14.3.
`CCn1c(=O)cc(SCC(=O)NCCCN2CCN(c3ccccc3F)CC2)c2ccccc21` gave TR-FRET SRC-2 ct 3692*, PPARg SRC-1 ag 64.6*, PPARg SRC2 recr 78.5*, PPARg SRC3 recr 96.2*, PPARg SRC2 conf 41.9*, PPARg SRC1 ag 27.3* and PPARg SRC3 conf 28.5*.
Screening Cc1cccc(OCCOc2ccccc2C=C(C#N)C#N)c1 returned TR-FRET SRC-2 ct 1559, PPARg SRC-1 ag -6.8, SRC1 TRFRET art 1616, SRC3 TRFRET art 1368, PPARg SRC2 recr -6.5 and PPARg SRC3 recr -2.5.
For COc1ccc2[nH]c3c(Cl)ncnc3c2c1 the results were TR-FRET SRC-2 ct 1577, PPARg SRC-1 ag 0.6, SRC1 TRFRET art 1758, SRC3 TRFRET art 1712, PPARg SRC2 recr -0.2 and PPARg SRC3 recr 2.2.
Cc1c(Cl)cccc1NC(=S)NN1CCOCC1 was read as TR-FRET SRC-2 ct 1511, PPARg SRC-1 ag -6.1, PPARg SRC2 recr -1.6 and PPARg SRC3 recr -3.9.
COc1ccc2[nH]c3c(=S)nc[nH]c3c2c1 was read as TR-FRET SRC-2 ct 2492*, PPARg SRC-1 ag 26.4*, SRC1 TRFRET art 2593*, SRC3 TRFRET art 2527*, PPARg SRC2 recr 33.6*, PPARg SRC3 recr 23.2*, PPARg SRC2 conf 16.2, PPARg SRC1 ag 8.3 and PPARg SRC3 conf 12.2.
CCN(CC)c1ccc2cc(-c3nc4ccccc4n3C)c(=O)oc2c1 was read as TR-FRET SRC-2 ct 1610, PPARg SRC-1 ag -0.8, PPARg SRC2 recr 1.3 and PPARg SRC3 recr 10.2.
Screening C=CCn1c(=S)[nH]c2scc(-c3ccc(C)o3)c2c1=O returned TR-FRET SRC-2 ct 2125*, PPARg SRC-1 ag 24.8*, SRC1 TRFRET art 2448*, SRC3 TRFRET art 2146*, PPARg SRC2 recr 14.7, PPARg SRC3 recr 24.3*, PPARg SRC2 conf 20.8, PPARg SRC1 ag 15.2 and PPARg SRC3 conf 16.2.
Screening Cc1cccc(NC(=O)CNC(=O)COc2ccc(-c3ccc(C#N)cc3)cc2)c1C returned TR-FRET SRC-2 ct 1521, PPARg SRC-1 ag 26.7*, SRC1 TRFRET art 2605*, SRC3 TRFRET art 1717, PPARg SRC2 recr 11.9, PPARg SRC3 recr 7.5, PPARg SRC2 conf 8.4, PPARg SRC1 ag 7.9 and PPARg SRC3 conf 5.0.
`CCOc1ccc(CCNC(=O)COC(=O)c2nc3nc(C)cc(C)n3n2)cc1OCC` gave TR-FRET SRC-2 ct 1560, PPARg SRC-1 ag -2.7, SRC1 TRFRET art 1732, SRC3 TRFRET art 1665, PPARg SRC2 recr 0.3 and PPARg SRC3 recr 2.4.
For Cc1nc2ccc3nc(NC(=O)c4ccco4)sc3c2s1 the results were TR-FRET SRC-2 ct 1749, PPARg SRC-1 ag 23.4*, PPARg SRC2 recr 10.8, PPARg SRC3 recr 18.8, PPARg SRC2 conf 7.7, PPARg SRC1 ag 5.7 and PPARg SRC3 conf 5.0.
Screening Fc1cccc(CSc2ncnc3c2oc2ccccc23)c1 returned TR-FRET SRC-2 ct 2464*, PPARg SRC-1 ag 35.5*, PPARg SRC2 recr 45.4*, PPARg SRC3 recr 41.6*, PPARg SRC2 conf 38.6*, PPARg SRC1 ag 27.2* and PPARg SRC3 conf 27.5*.
For CC1=NNC(=O)C1CCC(=O)N/N=C/c1c(Cl)cccc1Cl (stereo not drawn) the results were TR-FRET SRC-2 ct 1262, PPARg SRC-1 ag -7.9, SRC1 TRFRET art 1652, SRC3 TRFRET art 1598, PPARg SRC2 recr -6.3 and PPARg SRC3 recr 2.4.
`COc1cccc(C(C(=O)NC2CCCC2)N(CC2CCCO2)C(=O)Cc2cccs2)c1` (stereo not drawn) gave TR-FRET SRC-2 ct 1661, PPARg SRC-1 ag 2.5, SRC1 TRFRET art 1892, SRC3 TRFRET art 1374, PPARg SRC2 recr 0.7 and PPARg SRC3 recr 3.2.
For COC(=O)Cc1c(C)c2c(O)cc(C)cc2oc1=O the results were TR-FRET SRC-2 ct 2058*, PPARg SRC-1 ag 20.0*, PPARg SRC2 recr 29.7*, PPARg SRC3 recr 35.3*, PPARg SRC2 conf 27.2*, PPARg SRC1 ag 20.6* and PPARg SRC3 conf 17.6.
For O=C(CN1CCC(NC(=O)c2ccc(Br)cc2)CC1)NCc1cccs1 the results were TR-FRET SRC-2 ct 1465, PPARg SRC-1 ag -10.1, SRC1 TRFRET art 1905, SRC3 TRFRET art 1548, PPARg SRC2 recr -5.4 and PPARg SRC3 recr -0.1.
